HT1080 IDH1KD tx = toxicity to HT-1080 IDH1 knockdown cells (counter line); HT-1080 IDH1 knockdown viability, ATP luminescence, 48 h; Potency, µM (titrated, usually from 46.1 µM), for the others: at the highest dose activity, negative = toxicity, actives largely listed as cytotoxic; actives 2% (n = 360,000); AID 686971;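 also: potency is read from the fitted curve at half-maximal effect; 0% = DMSO wells and -100% = cell-free medium wells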
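Assay cells: HT-1080 with IDH1 knockdown, 750 per well, RPMI/5% FBS. Exposure: 48 h at 37 °C following 2 h pre-incubation. Read: CellTiter-Glo luminescence; fitted concentration-response, curve class assigned.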
HT1080NT lethal = kills 2HG-producing HT-1080-NT fibrosarcoma cells. actives 1.6% (n = 360,000). Potency, µM (doses to about 46.1 µM), for the others: at the highest dose activity, negative = less viability, most hits filed as cytotoxic. AID 686970. HT-1080-NT fibrosarcoma viability, CellTiter-Glo ATP luminescence, 48 h;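 also: NT is the 2HG producing partner of a matched IDH1 knockdown line; potency is read from the fitted curve at half-maximal effect; 0% = DMSO-treated cells and -100% = media-only wells without cells; nearly all actives have a fitted effect of over 55% in size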
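Viability by CellTiter-Glo luminescence after 48 h compound exposure at 37C of HT-1080-NT cells (750/well, RPMI, 5% FBS). % activity scaled between DMSO wells and medium-only wells, then curve-fitted and categorized by curve class.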
KB-3-1 cytotox = kills parental KB-3-1 adenocarcinoma cells. actives 1.4% (n = 400,000). KB-3-1 viability, CellTiter-Glo ATP luminescence, 72 h. AID 1347075. Potency, µM (top dose mostly 46.1 µM), hits mostly cytotoxic; also: potency is read from the fitted curve at half-maximal effect; nearly all actives have a fitted effect of over 60% in size
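KB-3-1 parental drug-naive adenocarcinoma cells in DMEM/10% FBS, incubated 72 h at 37 C with pin-transferred compounds across a concentration series. Viability by CellTiter-Glo luminescence; concentration-response curves fitted after normalization.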
IL1B secr inh = blocks inflammasome-driven IL-1 beta release; actives 4.7% (n = 360,000); THP-1 LPS/ATP IL-1B secretion, AlphaLISA, 16 h; hits give low values; AID 743279; activity change, % at 57.5 µM; in the data active = activity change below about -50%; inconclusive = mostly about -30% to -49%
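Secreted IL-1B measured by AlphaLISA bead assay after 16 h compound exposure of THP-1 cells; compounds (final up to 57.5 uM) added 1 h before LPS (250 ng/mL) and ATP (1.25 mM) stimulation; lower signal means less secretion.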
KB-V1 cytotox = KB-V1 MDR subline cytotoxicity | Potency, µM (series often up to 46.1 µM), actives largely listed as cytotoxic | actives 3.4% (n = 400,000) | KB-V1 MDR cells viability, CellTiter-Glo, 72 h; also: potency is read from the fitted curve at half-maximal effect; nearly all actives have a fitted effect of over 60% in size
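In this primary screen, KB-V1 cells overexpressing P-gp are incubated with library compounds (lowest to highest concentration) for 72 h at 37 degrees C before a luminescent ATP viability read.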
* hit, by the source's call. Most compounds without a hit are left out; they make up all but 8.8% or so of the library. Unless noted, calls follow the shape of the dose curve; as a rule, active = well fitted curve in the direction sought with a large enough effect; inconclusive = small, poorly fitted or top-dose-only effect, or another doubt; inactive = no such curve, though single readings can be large; an effect the other way counts as inactive or inconclusive. Unless noted, % is scaled to controls: 0 for no effect and ±100 for the full control effect.

`COc1ccc(NC(=O)CCC(=O)Nc2ccc3nc(N4CCOCC4)cc(C)c3c2)c(OC)c1` gave HT1080 IDH1KD tx 10.9%, HT1080NT lethal 10.5%, KB-3-1 cytotox inactive, IL1B secr inh -3.7 and KB-V1 cytotox inactive.
For CCOc1cc(/C=C2\C(=O)ON=C2c2ccccc2)cc(Br)c1O the results were HT1080 IDH1KD tx inconclusive, HT1080NT lethal inconclusive, KB-3-1 cytotox inconclusive, IL1B secr inh -104.4* and KB-V1 cytotox inconclusive.
C=CCC(C(=O)Oc1c(C(C)(C)C)cc(C)cc1C(C)(C)C)c1ccccc1 (configuration not stated) was read as HT1080 IDH1KD tx 29.2%, HT1080NT lethal 19.3%, KB-3-1 cytotox inconclusive, IL1B secr inh 23.3 and KB-V1 cytotox inconclusive.
Cc1cc(C)n(-c2nc3c(c(=O)[nH]c(=O)n3C)n2CC(O)COc2ccc(Cl)cc2Cl)n1 (configuration not stated) was read as HT1080 IDH1KD tx inconclusive, HT1080NT lethal inconclusive, KB-3-1 cytotox 2.06µM*, IL1B secr inh 116.4 and KB-V1 cytotox inconclusive.
`Cc1ccc(N2C(=O)NC(NC(=O)C3CC3)(C(F)(F)F)C2=O)cc1` (configuration not stated) gave HT1080 IDH1KD tx 3.6%, HT1080NT lethal -3.6%, KB-3-1 cytotox inactive, IL1B secr inh -7.9 and KB-V1 cytotox inactive.
`Cc1ccccc1-n1nc(CSc2nc3ccccc3[nH]2)c(-c2ccccc2)c1N` gave HT1080 IDH1KD tx 1.4%, HT1080NT lethal -1.1%, KB-3-1 cytotox inconclusive, IL1B secr inh -12.8 and KB-V1 cytotox 18.4µM*.
CCOc1ccc2nc(NCCO)[nH]c2c1 was read as HT1080 IDH1KD tx 10.7%, HT1080NT lethal 0.7%, KB-3-1 cytotox inactive, IL1B secr inh 43.9 and KB-V1 cytotox inactive.
For O=C(N/N=C/c1ccc(F)cc1)c1sccc1OCc1ccc(F)cc1 the results were HT1080 IDH1KD tx 16.4µM*, HT1080NT lethal 13µM*, KB-3-1 cytotox inconclusive, IL1B secr inh 45.7 and KB-V1 cytotox 7.31µM*.
Screening CN(Cc1ccccc1)C(=O)COc1cccnc1[N+](=O)[O-] returned HT1080 IDH1KD tx -0.1%, HT1080NT lethal 1.7%, KB-3-1 cytotox inactive, IL1B secr inh 11.9 and KB-V1 cytotox inactive.
Screening CCc1cc2c(NCC3CCCO3)ncnc2s1 (configuration not stated) returned HT1080 IDH1KD tx 2.4%, HT1080NT lethal 7.6%, KB-3-1 cytotox inconclusive, IL1B secr inh 29.8 and KB-V1 cytotox 16.4µM*.
For CC(OC(=O)c1cc2sccc2n1C)C(=O)NCCc1ccccc1 (configuration not stated) the results were HT1080 IDH1KD tx inconclusive, HT1080NT lethal inconclusive, KB-3-1 cytotox inactive, IL1B secr inh 5.6 and KB-V1 cytotox 13µM*.
Screening O=C(NCCc1ccc(Cl)cc1)c1ccc(CSCc2cccc(Cl)c2)o1 returned KB-3-1 cytotox inactive and KB-V1 cytotox inactive.
Screening CC(O)CNc1nc2ccccc2n1-c1ncnc2sc3c(c12)CCC3 (configuration not stated) returned HT1080 IDH1KD tx inconclusive, HT1080NT lethal inconclusive, KB-3-1 cytotox inconclusive, IL1B secr inh inconclusive and KB-V1 cytotox 13µM*.
For CCOc1cc(C(N)=O)cc(Br)c1OCc1ccccc1 the results were HT1080 IDH1KD tx -3.0%, HT1080NT lethal 0.4%, KB-3-1 cytotox inactive, IL1B secr inh 27.0 and KB-V1 cytotox inactive.
COc1ccccc1/C=C/c1ccc2ccccc2n1 was read as KB-3-1 cytotox inactive and KB-V1 cytotox inactive.
`Cc1ccc(NC(=O)CN(C)C(=O)c2ccc(Cl)c([N+](=O)[O-])c2)cc1` gave HT1080 IDH1KD tx 14.9%, HT1080NT lethal 17.1%, KB-3-1 cytotox inactive, IL1B secr inh -85.3* and KB-V1 cytotox inactive.
Screening CCOC(=O)CN1CCc2c(C)nc3c(-c4ccc(OC)c(OC)c4)cnn3c21 returned HT1080 IDH1KD tx 8.3%, HT1080NT lethal -1.0%, KB-3-1 cytotox inactive, IL1B secr inh 12.3 and KB-V1 cytotox 8.2µM*.
CC1CCCCN1C(=O)CSc1n[nH]c(-c2ccccc2)n1 (configuration not stated) was read as KB-3-1 cytotox inactive and KB-V1 cytotox inactive.
COc1cc(CNC(=O)c2cc(-c3ccc(F)cc3OC)n[nH]2)cc(OC)c1 was read as HT1080 IDH1KD tx 21.7%, HT1080NT lethal 17.3%, KB-3-1 cytotox inactive, IL1B secr inh 0.0 and KB-V1 cytotox inactive.
For CCOc1ccc2[nH]c(=O)c(CN(CCN3CCCC3)C(=S)Nc3ccccc3OCC)cc2c1 the results were HT1080 IDH1KD tx inconclusive, HT1080NT lethal inconclusive, KB-3-1 cytotox inconclusive, IL1B secr inh -101.5* and KB-V1 cytotox inactive.
Screening Cc1ccc(CNC(=O)c2nn(C)c3c2CS(=O)(=O)c2ccccc2-3)cc1 returned HT1080 IDH1KD tx 3.4%, HT1080NT lethal 25.7%, KB-3-1 cytotox inactive, IL1B secr inh -52.6* and KB-V1 cytotox inactive.
`O=C(CSc1nc(=O)n2ccccc2n1)N1CCCCCC1` gave HT1080 IDH1KD tx 8.4%, HT1080NT lethal 11.1%, KB-3-1 cytotox inconclusive, IL1B secr inh 4.6 and KB-V1 cytotox inactive.
`COc1cc(C(=O)NCCCN(C)C)ccc1OCC(=O)Nc1cccc(C(F)(F)F)c1` gave HT1080 IDH1KD tx inconclusive, HT1080NT lethal -16.3%, KB-3-1 cytotox inactive, IL1B secr inh -53.2* and KB-V1 cytotox inactive.
Screening CN(CC(=O)Nc1cccc(F)c1)CC(=O)Nc1cccc(S(=O)(=O)N2CCCCC2)c1 returned HT1080 IDH1KD tx -12.8%, HT1080NT lethal -14.8%, KB-3-1 cytotox inactive, IL1B secr inh -22.6 and KB-V1 cytotox inactive.
For O=C(NCc1cccnc1)c1ccc(COc2ccccc2Cl)cc1 the results were HT1080 IDH1KD tx -0.4%, HT1080NT lethal -14.2%, KB-3-1 cytotox inactive, IL1B secr inh 3.1 and KB-V1 cytotox inactive.
Cc1ccc2c(c1)Sc1c(ccc3ccccc13)N2 was read as HT1080 IDH1KD tx -21.4%, HT1080NT lethal -3.1%, KB-3-1 cytotox inactive, IL1B secr inh 13.7 and KB-V1 cytotox inactive.
`C=C1C(=O)[C@]23C[C@H]1CCC2[C@@]1(C)C(C[C@@H]3O)[C@](C)(C(=O)O)C[C@H](O)[C@@H]1O` (some centres not stated) gave HT1080 IDH1KD tx -1.8%, HT1080NT lethal 27.6%, KB-3-1 cytotox inactive, IL1B secr inh 1.1 and KB-V1 cytotox inactive.
CC1CCN(C(C)C(=O)Nc2ccccc2-c2ccccc2)CC1 (configuration not stated) was read as HT1080 IDH1KD tx -15.0%, HT1080NT lethal -24.6%, KB-3-1 cytotox inconclusive, IL1B secr inh 0.0 and KB-V1 cytotox inconclusive.
For COc1ccc(C(=O)OCC(=O)NC(=O)NC2CCCC2)c(O)c1 the results were HT1080 IDH1KD tx 3.7%, HT1080NT lethal 7.2%, KB-3-1 cytotox inactive, IL1B secr inh -5.4 and KB-V1 cytotox inactive.
CCCC(=O)N1CCCC(c2cc(C(=O)NCc3ccc(F)cc3)no2)C1 (configuration not stated) was read as HT1080 IDH1KD tx 11.5%, HT1080NT lethal 3.4%, KB-3-1 cytotox inactive, IL1B secr inh -1.1 and KB-V1 cytotox inactive.
For Cc1ccn2c(=O)cc(COc3ccc(NC(=O)C(C)(C)C)cc3)nc2c1 the results were KB-3-1 cytotox inactive and KB-V1 cytotox inactive.

Bioassay records (PubChem BioAssay)
